Reference: PubChem BioAssay AID588852 (The Scripps Research Institute Molecular Screening Center, 2011)
The campaign covered roughly 360,000 compounds. About 4,600 (1.3%) were called active. The entries come from a sample that favours actives as a whole. Unmarked numbers belong to inactive results.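 The calls were made as follows: active = percent inhibition above its own plate's cutoff, namely the mean of that plate's compound wells plus 3 SD; inactive = the rest.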

Each molecule was assayed against Muscarinic acetylcholine receptor M1 (Homo sapiens) (UniProt P11229) (assay: CHRM1 blockers of acetylcholine calcium response – CHO-K1 cells, Fluo-8 calcium fluorescence, 1536-well, primary screen (AID 588852;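 also: peak over basal fluorescence ratio during 140 s after agonist addition; 0% = ACh EC80 plus DMSO and 100% = DMSO alone without agonist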)). Conditions: CHO-K1 hM1, Fluo-8 calcium fluorescence, ACh EC80 antagonist; at 3 µM; active compounds read high.
Chain of Muscarinic acetylcholine receptor M1 (Homo sapiens) (P11229 whole entry, looked up): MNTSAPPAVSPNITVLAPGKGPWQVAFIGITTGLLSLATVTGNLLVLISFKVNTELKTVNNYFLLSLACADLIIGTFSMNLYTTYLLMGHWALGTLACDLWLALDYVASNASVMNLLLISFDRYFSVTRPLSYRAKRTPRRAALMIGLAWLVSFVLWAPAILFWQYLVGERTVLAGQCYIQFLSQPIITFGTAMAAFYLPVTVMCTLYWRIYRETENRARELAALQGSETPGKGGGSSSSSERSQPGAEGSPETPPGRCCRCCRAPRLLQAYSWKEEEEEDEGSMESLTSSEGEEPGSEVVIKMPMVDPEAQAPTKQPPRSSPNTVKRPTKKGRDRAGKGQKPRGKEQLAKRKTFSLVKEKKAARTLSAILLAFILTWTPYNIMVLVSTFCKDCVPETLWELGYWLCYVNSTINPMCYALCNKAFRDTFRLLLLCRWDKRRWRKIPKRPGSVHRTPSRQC

| Structure (SMILES) | inhibition |
| --- | --- |
| COc1ccccc1N1CCN(CC(=O)Nc2ccnn2C2CCCC2)CC1 | -12.8% |
| COc1ccc(-c2csc(Nc3cccc(C)n3)n2)cc1OC | -13.9% |
| CCCC[C@@H]1CN=C(N)N1CCCC | 8.39% |
| Cc1ccc2cc3cc(C(=O)N4CCCCCC4)oc3nc2c1 | -17.6% |
| CCCCc1nc2ccc(F)cc2cc1C | -6.44% |
| Cc1ccc2cc(C)c(N3CCC(C)CC3)nc2c1 | 1.39% |
| OC(c1ccccc1)C(CN1CCOCC1)c1ccccc1 (stereo unspecified) | -25.3% |
| Fc1ccc(-n2c(Cc3ccccc3)nnc2SCc2nc(-c3ccc(Cl)cc3)no2)cc1 | -1.38% |
| Cc1cc(Br)cn2c(Cc3ccsc3)c(-c3ccc(C#N)cc3)nc12 | -2.47% |
| N#Cc1ccc(OCCN2C(=O)NC3(CCSC3)C2=O)cc1 (stereo unspecified) | 5.7% |
| O=C(Nc1cc(Br)ccc1F)c1nc[nH]c1C(=O)NCc1ccccc1 | -2.93% |
| Cc1cc(C)c(C)c(S(=O)(=O)Nc2cccnc2)c1C | -12.2% |
| CCOc1ccc(NC(=O)CN(C)C(=O)c2cccc(S(=O)(=O)N3CCCC3)c2)cc1OCC | 7.19% |
| O=C(Nc1cccc(Cl)c1)c1cncn1-c1ccc(F)cc1 | -4.54% |
| O=C(Nc1cccc2c1N(C(=O)c1ccco1)CCC2)c1ccco1 | -11.2% |
| Cc1ccc(S(=O)(=O)Nc2ccc3ncccc3c2)cc1 | 28.8% (active) |
| CCc1nc2nc(C)c(NS(=O)(=O)c3ccc4c(c3)CCCC4)c(=O)n2[nH]1 | 12.2% |
| COC(=O)c1ccc2c(c1)S(=O)(=O)NC(=NCCCN1CCOCC1)S2 | -10.8% |
| C=CCn1c2c(c3ccccc31)CCC2 | 3.67% |
| COc1ccc(-c2cnc3c(c2)C(=O)N([C@H](C)CO)C[C@@H](C)[C@H](CN(C)Cc2ccccc2)O3)cc1 | 79.4% (active) |
| NC(Cc1ccc(F)cc1)c1csc(Nc2nncc3ccccc23)n1 (stereo unspecified) | -3.42% |
| COc1ccc(Cl)cc1-c1cc(C(=O)Nc2cc(OC)c(OC)c(OC)c2)[nH]n1 | 0.33% |
| COc1cccc(CNc2nc(NCc3ccccc3OC)nc3ccsc23)c1 | 24.1% |

| Structure (SMILES) | inhibition |
| --- | --- |
| Cc1cccc(C(=O)N2CCC(c3nc4ccccc4s3)CC2)c1 | 41.2% (active) |
| COC(=O)c1ccc(CN2C(=O)C(Cc3ccccc3)ON=C2c2ncccc2C)o1 (stereo unspecified) | 0.28% |
| CCOc1ccc(CN2CCN(Cc3ccc(C)o3)CC2CCO)cc1 (stereo unspecified) | 0.92% |
| COc1cccc(CNn2cn[nH]c2=S)c1OCc1ccccc1 | -12.7% |
| Cc1cccc(C(=O)OC(C)CN2CCN(C)CC2)c1 (stereo unspecified) | -1.32% |
| CCOc1ccc(Nc2nc(Cc3nnc(SCC(=O)NC4CCCC4)n3C)cs2)cc1 | -22.9% |
| CN(Cc1ccccc1)C(=O)CCC1CCN(C(=O)c2ccco2)CC1 | 31.3% (active) |
| CC(=O)N1CCOc2ccc(S(=O)(=O)N3CCC(C(=O)Nc4ccccc4F)CC3)cc21 | -13.2% |
| COc1ccc(C2c3c(C)nn(-c4ccccc4)c3NC(=O)N2c2ccccc2)cc1 (stereo unspecified) | -12.4% |
| COc1ccc(C(=O)NC2CCCc3c2cnn3-c2cccc(C)c2C)c(OC)n1 (stereo unspecified) | 46.9% (active) |
| COc1cc(CN2CCCC(C(=O)c3ccc(SC)cc3)C2)cc(Cl)c1O (stereo unspecified) | -1.81% |
| O=C(/C=C/[C@H]1O[C@@H](n2ccc(=O)[nH]c2=O)[C@H](O)[C@@H]1O)NCc1ccccn1 | -44.8% |
| Cc1cc2nc(-c3ccco3)c(Cc3cccc(F)c3)n2c(C)c1Br | -9.48% |
| CCCCOC(=O)c1ccc(N2C(=O)CC(N3CCN(C/C=C/c4ccccc4)CC3)C2=O)cc1 (stereo unspecified) | 23.9% (active) |
| CN(C)CC/C=C1\c2ccccc2CSc2ccccc21 | 96.1% (active) |
| CC(=O)c1cccc(OCc2cc(C(=O)NC(C)Cc3cccnc3)no2)c1 (stereo unspecified) | 18.6% |
| CN(C)C1=NC[C@H](Cc2ccccc2)N1CCc1ccc(F)cc1 | 9.98% |
| Cn1nnnc1SCC(=O)N1CCN(C(c2ccccc2)c2ccccc2)CC1 | -2.38% |
| Cn1nccc1NS(=O)(=O)c1ccc(F)cc1 | -14.9% |
| CN(C)CCOCCOc1ccc(Cl)c2ccccc12 | -1.32% |
| CCOC(=O)c1ccc(N2C(=O)CC(N3CCN(C(=O)c4ccccc4)CC3)C2=O)cc1 (stereo unspecified) | -7.68% |
| O=S(=O)(Cc1nnnn1-c1ccc(Br)cc1)c1ccc(F)cc1 | -2.5% |
| Cn1cncc1COC(=O)c1ccc(Cl)cc1 | 88.4% (active) |
